Measurements: PubChem BioAssay
Activity calls are given as the source filed them.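 The calls were made as follows, unless noted: active = fluorescence slope higher than the sample average by over 3 SD (cut at about -0.22 in these data, passing the limit was not always enough); inactive = the rest.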

Legend:
[1] = inhibitors of TNFa-induced NFkB p65 translocation, primary screen, imaging, HUVEC, MLSMR starter and 10KST1 sets (AID 438;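 active = inhibition above 20% together with a positive visual image hit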;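 also: compound added about 3h40 before a 20 min TNFalpha stimulation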;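 as to inhibition: signal is the nuclear over cytoplasmic p65 intensity ratio per well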); conditions: HUVEC TNFa-induced p65 nuclear translocation; cell count: measured here: nuclei count (cytotoxicity indicator), at 2.08 µM; inhibition: at 2 µM, stronger effect = higher value, 0% TNFa-plus-vehicle, 100% no-TNFa wells
[2] = inhibitors of mutant huntingtin aggregation, primary screen, imaging, exon1htt(103Q)mCFP cells, high-content imaging (AID 483;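 active = visual image review flags a hit and inhibition of aggregation exceeds 20%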;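 also: compound exposure lasted 3 days before fixation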;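 as to nuclei count: percent of the per-plate median nuclei count of sample wells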); conditions: exon1htt(103Q)mCFP cell line, aggregate imaging, at 2 µM; inhibition of aggregation: stronger effect = higher value; nuclei count: measured here: cell count, toxicity
[3] = inhibitors of E-selectin induction by TNFa, primary screen, imaging, HUVEC, immunofluorescence, MLSMR starter and 10KST1 sets (AID 487;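 active = visually confirmed hit in the image check and inhibition above 20%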;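 as to inhibition: signal is fraction of cell area covered by stained E-selectin grains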;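 as to nuclei count: 100% = median nuclei count of all wells on the same plate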); conditions: HUVEC TNFalpha-induced E-selectin immunofluorescence imaging, at 2 µM; inhibition: stronger effect = higher value; nuclei count: measured here: cell number, toxicity
[4] = target: Voltage-gated potassium channel subunit beta-2 (Rattus norvegicus) (UniProt P62483); experiment: KvBeta enzyme negative modulators, primary screen, biochemical, NADPH fluorescence (AID 622); conditions: recombinant KvBeta, 4-cyanobenzaldehyde reduction, at 10 µM, stronger effect = higher value;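 also: slope of raw intensity against log time taken from 70 to 1610 s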
[5] = target: Voltage-gated potassium channel subunit beta-2 (Rattus norvegicus) (UniProt P62483); experiment: KvBeta positive modulators, primary screen, biochemical, NADPH fluorescence (AID 623;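 active = NADPH fluorescence slope more negative than the mean of all samples by about 3 SD, 99.7% confidence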;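 also: fluorescence intensity change per second fitted from 20 to 320 s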); conditions: Recombinant KvBeta, NADPH fluorescence decrease slope, 10 min; at 10 µM; stronger effect = lower value
[6] = target: Alpha-2C adrenergic receptor (Homo sapiens) (UniProt P18825); experiment: modulators of alpha2C/GIRK thallium flux, primary screen, cell-based, HEK293 alpha2C/GIRK1/2 (AID 624;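 active = fluorescence slope after compound addition differing from the mean of all screened samples at 99.7% confidence, in either direction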;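 also: slope of fluorescence ratio to pre-addition baseline per second over 15 to 24 s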); conditions: thallium flux BTC fluorescence, at 10 µM, actives lie on both sides
[7] = inhibitors of Sendai virus-induced IRF3 signaling, primary screen, TLR/RLR signaling modifier project, cell-based, Sendai virus stimulus, luciferase, 10K MLSCN set (AID 602276;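 active = inhibition at or above 50% at 10 µM; inactive = inhibition below 50%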;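 also: firefly luciferase from ISG56 promoter only with Renilla not read in this screen; 0% = Sendai virus plus DMSO and 100% = medium plus DMSO without virus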); conditions: HEK293 RL24 IRF3 luciferase reporter, at 10 µM, stronger effect = higher value
[8] = inhibitors of poly I:C-induced TLR3 signaling, primary screen, cell-based, poly I:C stimulus, luciferase, 10K MLSCN set (AID 602277;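 active = inhibition of the reporter signal at or above 50%; inactive = inhibition below 50%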); conditions: HEK293-TLR3 RL24 IRF3 luciferase reporter, at 10 µM, stronger effect = higher value

Voltage-gated potassium channel subunit beta-2 (Rattus norvegicus), sequence (P62483 whole entry, looked up): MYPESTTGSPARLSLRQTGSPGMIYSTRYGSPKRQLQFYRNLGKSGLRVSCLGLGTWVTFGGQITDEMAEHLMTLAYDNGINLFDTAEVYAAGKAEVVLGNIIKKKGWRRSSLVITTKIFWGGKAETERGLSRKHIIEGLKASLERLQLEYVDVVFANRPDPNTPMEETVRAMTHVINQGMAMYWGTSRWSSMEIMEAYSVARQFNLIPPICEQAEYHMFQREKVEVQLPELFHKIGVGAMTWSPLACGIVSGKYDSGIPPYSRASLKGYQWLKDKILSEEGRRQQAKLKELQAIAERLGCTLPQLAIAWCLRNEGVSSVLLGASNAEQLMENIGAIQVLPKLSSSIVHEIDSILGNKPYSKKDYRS
Alpha-2C adrenergic receptor (Homo sapiens), sequence (P18825 whole entry, looked up): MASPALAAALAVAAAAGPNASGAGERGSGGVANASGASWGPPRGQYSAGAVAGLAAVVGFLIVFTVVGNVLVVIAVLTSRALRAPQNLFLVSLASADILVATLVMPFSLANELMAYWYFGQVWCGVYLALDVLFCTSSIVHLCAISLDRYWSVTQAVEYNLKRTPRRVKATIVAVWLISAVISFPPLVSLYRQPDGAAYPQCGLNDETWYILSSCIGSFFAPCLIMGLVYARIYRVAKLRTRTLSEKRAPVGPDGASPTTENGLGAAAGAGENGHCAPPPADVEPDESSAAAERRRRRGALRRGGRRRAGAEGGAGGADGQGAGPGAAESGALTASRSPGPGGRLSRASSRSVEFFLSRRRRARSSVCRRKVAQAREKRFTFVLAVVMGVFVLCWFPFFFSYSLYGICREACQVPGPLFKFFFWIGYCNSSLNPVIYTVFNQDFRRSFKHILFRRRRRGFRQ

CC(C)OC(=O)c1ccc(NC(=O)C2C3CC4OC(=O)C2C4C3)cc1 (centres undefined)
cell count [1]: 324
inhibition [1]: -10.5% (inactive)
inhibition of aggregation [2]: -9.4% (inactive)
nuclei count [2]: 103%
inhibition [3]: -115% (inactive)
nuclei count [3]: 151%
fluorescence slope [4]: -0.327 (inactive)
NADPH fluorescence slope [5]: -6e-05 (inactive)
slope [6]: 0.00657 (inactive)
inhibition [7]: -44.9% (inactive)
inhibition [8]: -88.7% (inactive)

O=C(Oc1ccccc1)c1cccc(COC(=O)c2cnccn2)c1
cell count [1]: 385
inhibition [1]: -1.6% (inactive)
inhibition of aggregation [2]: 7.9% (inactive)
nuclei count [2]: 103%
inhibition [3]: 20.7% (inactive)
nuclei count [3]: 105%
fluorescence slope [4]: -0.425 (inactive)
NADPH fluorescence slope [5]: -5.1e-05 (inactive)
slope [6]: 0.00507 (inactive)
inhibition [7]: 5.8% (inactive)
inhibition [8]: 3.65% (inactive)

COc1ccc(C)cc1S(=O)(=O)N1CCN(S(=O)(=O)c2cc(C)ccc2OC)CC1
cell count [1]: 427
inhibition [1]: -0.2% (inactive)
inhibition of aggregation [2]: -15.7% (inactive)
nuclei count [2]: 97.4%
inhibition [3]: 17.9% (inactive)
nuclei count [3]: 112%
fluorescence slope [4]: -0.536 (inactive)
NADPH fluorescence slope [5]: -3.9e-05 (inactive)
slope [6]: 0.00449 (inactive)
inhibition [7]: -3.93% (inactive)
inhibition [8]: 9.61% (inactive)

O=C(CSc1nnnn1C1CCCCC1)N1CCc2ccccc21
cell count [1]: 348
inhibition [1]: 0.8% (inactive)
inhibition of aggregation [2]: -13.7% (inactive)
nuclei count [2]: 101%
inhibition [3]: 1.9% (inactive)
nuclei count [3]: 120%
fluorescence slope [4]: -0.566 (inactive)
NADPH fluorescence slope [5]: -4e-05 (inactive)
slope [6]: 0.00388 (inactive)
inhibition [7]: 9.99% (inactive)
inhibition [8]: -10% (inactive)

COc1ccccc1C(=O)Nc1ccc(S(=O)(=O)N2CCCC2)cc1
cell count [1]: 676
inhibition [1]: 2.2% (inactive)
inhibition of aggregation [2]: 7.3% (inactive)
nuclei count [2]: 114%
inhibition [3]: -22.4% (inactive)
nuclei count [3]: 108%
fluorescence slope [4]: -0.584 (inactive)
NADPH fluorescence slope [5]: -2.5e-05 (inactive)
slope [6]: 0.0037 (inactive)
inhibition [7]: 8.65% (inactive)
inhibition [8]: -0.301% (inactive)

Cn1nc(C(=O)NC2CCCCCC2)ccc1=O
cell count [1]: 348
inhibition [1]: -4.6% (inactive)
inhibition of aggregation [2]: 14% (inactive)
nuclei count [2]: 105%
inhibition [3]: -2.2% (inactive)
nuclei count [3]: 121%
fluorescence slope [4]: -0.608 (inactive)
NADPH fluorescence slope [5]: -2.1e-05 (inactive)
slope [6]: 0.00579 (inactive)
inhibition [7]: 9.51% (inactive)
inhibition [8]: 11.7% (inactive)

CCN(CC)Cc1c(C(=O)OC)nnn1-c1nonc1N
cell count [1]: 476
inhibition [1]: -0.2% (inactive)
inhibition of aggregation [2]: 13.9% (inactive)
nuclei count [2]: 99.5%
inhibition [3]: -18.2% (inactive)
nuclei count [3]: 107%
fluorescence slope [4]: -0.504 (inactive)
NADPH fluorescence slope [5]: -0.000189 (inactive)
slope [6]: 0.00521 (inactive)
inhibition [7]: 4.14% (inactive)
inhibition [8]: 14.8% (inactive)

CC1Cc2ccccc2N1C(=O)C12CCC(C)(C(=O)C1)C2(C)C (centres undefined)
cell count [1]: 387
inhibition [1]: -1.6% (inactive)
inhibition of aggregation [2]: -6.9% (inactive)
nuclei count [2]: 99.5%
inhibition [3]: -141% (inactive)
nuclei count [3]: 116%
fluorescence slope [4]: -0.544 (inactive)
NADPH fluorescence slope [5]: -7.5e-05 (inactive)
slope [6]: 0.00468 (inactive)
inhibition [7]: -4.72% (inactive)
inhibition [8]: 1.25% (inactive)

CCc1ccccc1NC(=O)c1cnc2n(c1=O)CCS2
cell count [1]: 582
inhibition [1]: -3.9% (inactive)
inhibition of aggregation [2]: -4.9% (inactive)
nuclei count [2]: 94.6%
inhibition [3]: -4.7% (inactive)
nuclei count [3]: 117%
fluorescence slope [4]: -0.494 (inactive)
NADPH fluorescence slope [5]: -1.7e-05 (inactive)
slope [6]: 0.00691 (inactive)
inhibition [7]: 12.7% (inactive)
inhibition [8]: -13.2% (inactive)

CCOC(=O)C1(C)NC(c2ccc(OC)c(OC)c2)C2C(=O)N(CC)C(=O)C21 (centres undefined)
cell count [1]: 369
inhibition [1]: -8.4% (inactive)
inhibition of aggregation [2]: 29.1% (inactive)
nuclei count [2]: 105%
inhibition [3]: -211% (inactive)
nuclei count [3]: 182%
fluorescence slope [4]: -0.598 (inactive)
NADPH fluorescence slope [5]: -9.8e-06 (inactive)
slope [6]: 0.00547 (inactive)
inhibition [7]: 1.25% (inactive)
inhibition [8]: 14.3% (inactive)

CCOC(=O)c1sc2cccc(F)c2c1N
cell count [1]: 546
inhibition [1]: -17.8% (inactive)
inhibition of aggregation [2]: 24.4% (inactive)
nuclei count [2]: 102%
inhibition [3]: 4.5% (inactive)
nuclei count [3]: 110%
fluorescence slope [4]: -0.319 (inactive)
NADPH fluorescence slope [5]: -7.4e-05 (inactive)
slope [6]: 0.00522 (inactive)
inhibition [7]: -3.55% (inactive)
inhibition [8]: -14.4% (inactive)

COc1ccc(OC)c(S(=O)(=O)N2CCC(C(=O)NCC3CCCO3)CC2)c1 (centres undefined)
cell count [1]: 268
inhibition [1]: 1.3% (inactive)
inhibition of aggregation [2]: 10.7% (inactive)
nuclei count [2]: 100%
inhibition [3]: -34.4% (inactive)
nuclei count [3]: 115%
fluorescence slope [4]: -0.352 (inactive)
NADPH fluorescence slope [5]: 2.2e-05 (inactive)
slope [6]: 0.00611 (inactive)
inhibition [7]: 14.9% (inactive)
inhibition [8]: 20.2% (inactive)

COc1ccccc1NC(=O)NCCCN1CCN(c2cccc(Cl)c2)CC1
cell count [1]: 628
inhibition [1]: -11.6% (inactive)
inhibition of aggregation [2]: 13.1% (inactive)
nuclei count [2]: 112%
inhibition [3]: -47.7% (inactive)
nuclei count [3]: 118%
fluorescence slope [4]: -0.556 (inactive)
NADPH fluorescence slope [5]: 1e-05 (inactive)
slope [6]: 0.00548 (inactive)
inhibition [7]: -24.8% (inactive)
inhibition [8]: -19.5% (inactive)

CCOC(=O)c1c(NC(=O)Cn2c(=O)oc3ccccc32)oc(C)c1C(C)=O
cell count [1]: 365
inhibition [1]: -5.4% (inactive)
inhibition of aggregation [2]: -18.8% (inactive)
nuclei count [2]: 74.1%
inhibition [3]: 1.9% (inactive)
nuclei count [3]: 119%
fluorescence slope [4]: -0.484 (inactive)
NADPH fluorescence slope [5]: 1.5e-05 (inactive)
slope [6]: 0.00454 (inactive)
inhibition [7]: 5.7% (inactive)
inhibition [8]: 11.9% (inactive)
